# Wee1 degr inh – inhibitors of human Wee1 degradation; P30291; HeLa Luc-Wee1K328M stability, luciferase luminescence; 100% = proteasome inhibitor MG132 effect; reporter increase, % at 5 µM; actives 1.2% (n = 220,000); AID 1321;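 active = activation above the mean of all tested compounds plus 3 SD, set per screening run, cut at about 8.8% in these data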;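 note: cells exposed to compound for 20 h before luminescence read; 0% = DMSO alone and 100% = MG132 at 30 µM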
# Bcl-W Bim block – human Bim-Bcl-W interaction inhibition | inhibition, % at 10 µM | bead-based flow cytometry, Bim peptide-Bcl-W binding | actives 0.02% (n = 190,000);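 note: 0% = bound tracer without compound and 100% = peptide blocker; higher means less fluorescent Bim peptide bound to Bcl-W beads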
# Bim-Bcl-B – human Bim-Bcl-B interaction inhibition. Q9HD36. bead-based flow cytometry, Bim peptide-Bcl-B binding. inhibition, % at 10 µM. actives 0.073% (n = 190,000);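 note: 0% = tracer peptide without compound and 100% = reference inhibitor peptide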
# Target sequence (Q9HD36 whole entry, looked up): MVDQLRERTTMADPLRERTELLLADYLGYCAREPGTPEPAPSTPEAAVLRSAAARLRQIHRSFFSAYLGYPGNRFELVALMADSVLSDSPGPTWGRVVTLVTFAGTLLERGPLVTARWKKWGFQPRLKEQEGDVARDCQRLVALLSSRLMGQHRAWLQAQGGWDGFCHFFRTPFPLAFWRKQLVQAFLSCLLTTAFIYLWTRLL
# Bfl-1 Bim block – human Bim-Bfl-1 interaction inhibition | Q16548 | inhibition, % at 10 µM | actives 0.12% (n = 190,000) | Bead-based flow cytometry, Bim-Bfl-1 binding inhibition;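 note: 0% = wells without compound plus tracer and 100% = blocker peptide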
# Bim-Bcl-2 – disrupts Bim peptide binding to human Bcl-2; P10415; Bead-based flow cytometry, Bim peptide-Bcl-2 binding; inhibition, % at 10 µM; actives 0.06% (n = 190,000); in the data active = inhibition above about 40%;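 note: 0% = no compound wells with probe peptide and 100% = reference peptide inhibitor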
# Bim-Bcl-XL – human Bim-Bcl-XL interaction inhibition; inhibition, % at 10 µM; Bim peptide-Bcl-XL binding, bead flow cytometry, fluorescence; Q07817; actives 0.04% (n = 190,000)
# Target sequence (Q07817 whole entry, looked up): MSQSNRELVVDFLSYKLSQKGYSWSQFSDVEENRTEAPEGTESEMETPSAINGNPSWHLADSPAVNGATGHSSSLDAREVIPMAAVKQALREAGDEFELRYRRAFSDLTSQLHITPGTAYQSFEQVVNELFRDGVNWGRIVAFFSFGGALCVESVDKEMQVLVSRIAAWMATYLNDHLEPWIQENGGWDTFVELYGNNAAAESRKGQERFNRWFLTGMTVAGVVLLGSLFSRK
# The depositor's hits bear a star; · = no result shown. Sampled rows, rich in hits. Any-hit rate of the full collection: about 1.4%. Cut-off read from the data, not from the text of the source, unless noted: active = inhibition above about 40%.
SMILES,Wee1 degr inh,Bcl-W Bim block,Bim-Bcl-B,Bfl-1 Bim block,Bim-Bcl-2,Bim-Bcl-XL
CCN1C(=O)/C(=C\c2cccn2-c2ccc([N+](=O)[O-])cc2)N(CC)C1=S,9.5*,6.0,5.0,5.0,12.0,7.0
O=C(CN(C(=O)C1CSC(=O)C1)c1cccc(F)c1)NC1CCCC1 (stereo not drawn),9.2*,-4.0,0.0,4.0,1.0,0.0
Cc1ccc(NC(=O)c2ccccc2)s1,9.7*,-2.0,-12.0,-12.0,-6.0,-12.0
COc1cc(OC)c2c(=O)cc(-c3ccccc3)oc2c1,-1.5,-2.0,4.0,8.0,-3.0,2.0
Cc1nc(NC(=O)/C=C/c2ccco2)sc1C,8.9*,0.0,-4.0,3.0,0.0,-4.0
CC1=CC(c2ccccc2)n2nc(N3C(=O)c4ccccc4C3=O)nc2N1 (stereo not drawn),0.1,0.0,0.0,-2.0,0.0,-2.0
CC1CC(=O)Nc2ccccc2N1C(=O)CN1CCN(c2ccccc2)CC1 (stereo not drawn),-3.2,-1.0,-4.0,-4.0,4.0,-3.0
Cc1ccc2nc(-c3ccsc3)c(NC3CCCC3)n2c1,10.2*,0.0,0.0,3.0,0.0,0.0
Cc1nn(Cc2c(F)c(F)c(F)c(F)c2F)c(C)c1NC(=O)c1cccc(COc2ccccc2Cl)c1,14.8*,3.0,-6.0,-7.0,-2.0,-2.0
CCN1/C(=C2\OC(=S)N(C)C2=O)Sc2ccccc21,0.6,0.0,-11.0,-6.0,-8.0,-5.0
NC(=O)N(CCC(=O)O)c1ccccc1,10.1*,-3.0,-4.0,-2.0,-3.0,-6.0
CCc1ccc2c(COC(=O)c3n[nH]c4ccccc34)cc(=O)oc2c1,-1.8,-4.0,0.0,0.0,-2.0,-4.0
COCCCNC(=O)/C=C1\Sc2ccccc2N(Cc2ccccc2F)C1=O,9.7*,-3.0,4.0,6.0,3.0,-2.0
Cc1ccc(-c2csc(N/N=C/c3ccco3)n2)c(C)c1,9.6*,-3.0,-6.0,-1.0,-4.0,-5.0
Cc1cc(N/C(=N/S(=O)(=O)c2cc(F)ccc2F)c2ccccc2)n(-c2ccccc2)n1,0.2,18.0,66.0*,19.0,50.0*,16.0
COc1ccc(OC)c(N=C(N)N=C(N)N)c1,0.9,-2.0,-4.0,-6.0,-2.0,-3.0
CCOC(=O)c1c(C)[nH]c(C)c1C(=O)CN1C(=O)NC(CC(C)C)C1=O (stereo not drawn),9.4*,-3.0,-5.0,-15.0,-8.0,-3.0
Cc1ccc(OCCC(=O)OCC(=O)Nc2cc(S(=O)(=O)N(C)C)ccc2C)cc1,-0.6,0.0,-3.0,-6.0,-1.0,-4.0
COC(=O)/C=C1\NC(=O)C(C)S1 (stereo not drawn),1.4,-2.0,0.0,-3.0,-1.0,-2.0
C=CCn1c(O)c(C2=c3ccccc3=NC2=O)s/c1=N/c1nccs1,-1.0,-3.0,-3.0,-6.0,-4.0,-3.0
O=C(CC1C(=O)NCCN1Cc1c(F)cccc1Cl)NCCc1ccccn1 (stereo not drawn),9.5*,-2.0,-1.0,-4.0,0.0,0.0
COC(=O)C(CC(C)C)NC(=O)/C=C/c1ccccc1Cl (stereo not drawn),10.2*,-8.0,-10.0,-15.0,-7.0,-11.0
CN(C)S(=O)(=O)N(CC(=O)N1CCOCC1)c1ccccc1,-0.7,-4.0,0.0,-1.0,-2.0,2.0
Cc1cc(C(=O)Nc2ccc3c(c2)CCC3)c2ccccc2n1,-2.5,0.0,-7.0,-5.0,1.0,-1.0
O=C(Nc1ccc(C2SCCS2)cc1)c1ccccc1,10.1*,·,·,·,·,·
SMILES,Wee1 degr inh,Bcl-W Bim block,Bim-Bcl-B,Bfl-1 Bim block,Bim-Bcl-2,Bim-Bcl-XL
CN(C)S(=O)(=O)c1ccc(NC(=O)CNc2cc(S(=O)(=O)N3CCCC3)ccc2OCC(F)(F)F)cc1,-2.6,0.0,-3.0,0.0,-1.0,-4.0
NS(=O)(=O)c1ccc(CNC(=O)c2cc(-c3cccs3)nc3ccccc23)cc1,-0.5,·,·,·,·,·
Cc1cc(N/C(=N/S(=O)(=O)c2ccc(F)cc2)c2ccccc2)n(-c2ccccc2)n1,0.0,-2.0,-2.0,-2.0,-1.0,-2.0
COc1ccc(-n2c(SCc3cn4c(C)cccc4n3)nc3ccccc3c2=O)cc1OC,-0.2,3.0,-3.0,-6.0,-1.0,0.0
CCOC(=O)c1sc2nc(-c3cccnc3)ccc2c1N,9.3*,1.0,0.0,-2.0,0.0,0.0
O=C(CN1C(=O)c2ccccc2C1=O)Nc1ccc(Cl)cn1,10.2*,3.0,0.0,-3.0,-2.0,0.0
COc1ccc(-c2coc3cc(O)cc(O)c3c2=O)cc1,10.1*,-1.0,-8.0,0.0,0.0,-1.0
